Holding throughout (details): mRNA level, 48 h; actives raise or lower the signal
Read-out in assay [1]: DNA damage-inducible transcript 3 (DDIT3), DDIT3 (gene 1649)
Description: LTEA_HepaRG_DDIT3: Life Technologies and Expression Analysis (LTEA) Assay for DNA damage-inducible transcript 3 (DDIT3) using HepaRG (AID 2283488). The method in brief:
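HepaRG cells, 48 h after plating, exposed 48 h in serum-free induction medium to 8 half-log concentrations up to 100 uM in 0.5% DMSO, in duplicate. DDIT3 mRNA measured by TaqMan qRT-PCR, normalized to ACTB, GAPDH and POLR2A. Fitted bidirectionally against DMSO.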

Read-out in assay [2]: Pro-epidermal growth factor (Homo sapiens) (UniProt P01133)
Description: LTEA_HepaRG_EGF: Life Technologies and Expression Analysis (LTEA) Assay for Epidermal growth factor (EGF) using HepaRG (AID 2283489). The method in brief:
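HepaRG, 48 h dosing, 100 uM top, half-log x8, 0.5% DMSO. Readout: TaqMan qRT-PCR (Fluidigm array), housekeeping-normalized. Gain or loss of signal fit vs DMSO.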

Read-out in assay [3]: Early growth response protein 1 (EGR1) transcription factor, EGR1 (gene 1958)
Description: LTEA_HepaRG_EGR1: Life Technologies and Expression Analysis (LTEA) Assay for Early growth response protein 1 (EGR1) transcription factor using HepaRG (AID 2283490). The method in brief: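 Read-out is EGR1 mRNA level by qRT-PCR, normalized to three housekeeping genes and analysed for gain or loss of signal against 0.5% DMSO. Source cells: human HepaRG, treated 48 h at up to 100 uM in half-log dilutions.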

Read-out in assay [4]: Ezrin (EZR), EZR (gene 7430)
In words: LTEA_HepaRG_EZR: Life Technologies and Expression Analysis (LTEA) Assay for Ezrin (EZR) using HepaRG (AID 2283491). In outline: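 EZR transcript levels came from Fluidigm qRT-PCR and were normalized to three housekeeping genes after 48 h chemical exposure of HepaRG cells. Dosing used an 8-point half-log series with a 100 uM top concentration in 0.5% DMSO, tested in duplicate; both directions were fitted versus vehicle.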

Read-out in assay [5]: Cytochrome P450 3A7 (Homo sapiens) (UniProt P24462)
In words: LTEA_HepaRG_CYP3A7: Life Technologies and Expression Analysis (LTEA) Assay for CYP3A7 using HepaRG (AID 2283492). In outline: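 Human HepaRG liver cells, 48 h post-plating, switched to serum-free induction medium and exposed in duplicate for 48 h. Dosing: 100 uM top, half-log dilutions, 8 points, 0.5% DMSO vehicle. Read-out: CYP3A7 mRNA, gain or loss fitted against DMSO baseline.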

Read-out in a further assay: CYP3A5 (gene 1577)
In words: LTEA_HepaRG_CYP3A5: Life Technologies and Expression Analysis (LTEA) Assay for CYP3A5 using HepaRG (AID 2283493). The method in brief: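 HepaRG cells, plated 48 h then in serum-free induction medium, dosed in duplicate for 48 h with eight half-log concentrations up to 100 uM in 0.5% DMSO. Gene mRNA by Fluidigm TaqMan qRT-PCR, normalized to ACTB, GAPDH, POLR2A.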

Read-out in assay [6]: Fatty Acid-Binding Protein 1 (FABP1), FABP1 (gene 2168)
Description: LTEA_HepaRG_FABP1: Life Technologies and Expression Analysis (LTEA) Assay for Fatty Acid-Binding Protein 1 (FABP1) using HepaRG (AID 2283494). In outline: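 HepaRG, 48 h post-plating switched to serum-free induction medium, then dosed 48 h (duplicate, 8 pts, ≤100 uM, 0.5% DMSO). RNA → Fluidigm TaqMan qRT-PCR, FABP1 normed to ACTB/GAPDH/POLR2A. Bidirectional curve fit vs DMSO.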

Read-out in assay [7]: Cytochrome P450 4A22 (Homo sapiens) (UniProt Q5TCH4)
In words: LTEA_HepaRG_CYP4A22: Life Technologies and Expression Analysis (LTEA) Assay for Cytochrome P450 4A22 (CYP4A22) using HepaRG (AID 2283495). The method in brief: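 Readout is CYP4A22 transcript induction or loss, quantified by qRT-PCR and normalized to ACTB, GAPDH and POLR2A. Human HepaRG cells receive test chemicals for 48 h at eight half-log concentrations from 100 uM in 0.5% DMSO.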

Read-out in assay [8]: Cytochrome P450 7A1 (Homo sapiens) (UniProt P22680)
Description: LTEA_HepaRG_CYP7A1: Life Technologies and Expression Analysis (LTEA) Assay for Cytochrome P450 7A1 (CYP7A1) using HepaRG (AID 2283496). In outline:
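HepaRG cells plated 48 h, then switched to serum-free induction medium and exposed in duplicate for 48 h to 8-point half-log series from 100 uM in 0.5% DMSO. CYP7A1 mRNA by qRT-PCR (TaqMan), normalized to ACTB/GAPDH/POLR2A; bidirectional fit versus DMSO.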

Read-out in assay [9]: Glutathione S-Transferase (GSTA2), GSTA2 (gene 2939)
Description: LTEA_HepaRG_GSTA2: Life Technologies and Expression Analysis (LTEA) Assay for Glutathione S-Transferase (GSTA2) using HepaRG (AID 2283497). In outline:
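HepaRG, 48 h dosing, 8-pt half-log CRC from 100 uM, 0.5% DMSO vehicle, n=2; RNA → Fluidigm TaqMan qRT-PCR; GSTA2 vs ACTB/GAPDH/POLR2A; gain/loss fit vs DMSO.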

Values joined by “and” are separate entries in the source; they are usually repeats but may differ in a detail not shown here. Equal entries are not always repeated. Where a structure was tested more than once in an assay, its records may differ in their call. Active and inactive are the calls of the source. How the source made its calls: active means hit-call score of the fitted dose curve at least 0.9, where 1 is the maximum; inactive means score below 0.9.

The text below walks through data of PubChem BioAssay (EPA / NIEHS).

Sequence of Cytochrome P450 3A7 (Homo sapiens) (P24462 whole entry, looked up): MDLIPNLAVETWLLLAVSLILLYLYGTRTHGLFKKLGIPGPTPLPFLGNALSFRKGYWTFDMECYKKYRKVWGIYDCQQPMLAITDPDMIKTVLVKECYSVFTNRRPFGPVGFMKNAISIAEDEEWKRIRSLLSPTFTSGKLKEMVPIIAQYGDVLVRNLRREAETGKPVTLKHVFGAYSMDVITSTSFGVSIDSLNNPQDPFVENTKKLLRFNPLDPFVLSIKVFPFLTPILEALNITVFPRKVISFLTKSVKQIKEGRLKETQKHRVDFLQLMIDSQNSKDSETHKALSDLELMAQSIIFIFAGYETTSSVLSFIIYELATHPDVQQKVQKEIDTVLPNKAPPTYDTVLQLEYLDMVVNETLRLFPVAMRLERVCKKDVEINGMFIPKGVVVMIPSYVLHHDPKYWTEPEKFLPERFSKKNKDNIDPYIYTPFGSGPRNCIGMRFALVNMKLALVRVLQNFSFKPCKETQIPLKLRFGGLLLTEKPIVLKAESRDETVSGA

As usually defined, the AC50 is the midpoint of the concentration-response curve, whichever way the signal moves. `COc1nc(NC(C)C)nc(NC(C)C)n1`: the outcome (in assay [1]; in assay [2]; in assay [3]; in assay [4]; in assay [5]; in the assay with CYP3A5 (gene 1577)) was inactive. Further, the outcome in assay [7], in assay [8] and in assay [9] was inactive. Besides, the AC50 in assay [6] is 23.1 µM (active).
`C=CCC1=C(C)[C@@H](OC(=O)[C@@H]2[C@@H](C=C(C)C)C2(C)C)CC1=O`: the result (in assay [1]; in assay [2]; in assay [3]; in [4]; in [5]; in the assay with CYP3A5 (gene 1577)) was inactive. The call in assay [8] and in assay [9] was inactive. The AC50 in assay [6] is 50 µM (active); in assay [7], 83.9 µM (active).
As for `CN(C)C(=S)SSC(=S)N(C)C`, the molecule was called inactive (in assay [1]; in assay [2]; in assay [3]; in assay [4]; in assay [5]; in the assay with CYP3A5 (gene 1577)). The result in assay [6], in assay [7], in assay [8] and in assay [9] was inactive.
On to `COC(=O)c1ccccc1C(=O)OC`, for which the result (in assay [1]; in assay [2]; in assay [3]; in assay [4]; in assay [5]; with CYP3A5 (gene 1577)) was inactive. Further, the call in [6], in assay [7], in [8] and in assay [9] was inactive.
With `CCCN(CCC)c1c([N+](=O)[O-])cc(S(N)(=O)=O)cc1[N+](=O)[O-]`, the AC50 in assay [1] was 93.7 µM (active) and 67.7 µM (active); in assay [3], 93.2 µM (active) and 83.6 µM (active) and 78.9 µM (active); in assay [4], 95.9 µM (active) and 78 µM (active); in [5], 6.08 µM (active); in the assay with CYP3A5 (gene 1577) it was 93.8 µM (active) and 50 µM (active); in assay [6], 93.5 µM (active) and 35.6 µM (active) and 34.9 µM (active). In addition, the AC50 in assay [9] was 91 µM (active) and 68.4 µM (active) and 83.1 µM (active). The result (in [1]; in assay [4]; in assay [5]; with CYP3A5 (gene 1577)) was inactive.
Consider `OC(c1ccc(Cl)cc1)(c1cncnc1)c1ccccc1Cl` (stereo not drawn), for which the AC50 in assay [1] is 71.8 µM (active); in assay [2] it was 34.1 µM (active); in [5], 11.9 µM (active); in assay [6], 80.4 µM (active); in assay [7], 72.9 µM (active); in assay [8] it was 77 µM (active). The half-maximal activity concentration (AC50) in assay [9] is 74.8 µM (active). Moreover, the outcome (in [3]; in [4]; with CYP3A5 (gene 1577)) was inactive.
On to `Cc1c(F)c(F)c(COC(=O)C2C(/C=C(\Cl)C(F)(F)F)C2(C)C)c(F)c1F` (stereo not drawn), for which the call (in assay [1]; in assay [3]; in assay [4]; in assay [5]; with CYP3A5 (gene 1577); in [7]) was inactive. Moreover, the molecule was called inactive in assay [8] and in assay [9]. Besides, the AC50 in [2] is 50 µM (active); in assay [6], 63.1 µM (active).
On to `CCNc1nc(Cl)nc(NC(C)C)n1`, for which the outcome (in [1]; in assay [2]; in assay [3]; in assay [4]; in assay [5]; with CYP3A5 (gene 1577)) was inactive. The molecule was classed as inactive in assay [6], in assay [8] and in assay [9]. Moreover, the AC50 in assay [7] is 50 µM (active).
Turning to `N#Cc1cc(Br)c(O)c(Br)c1`, the AC50 in assay [1] was 68.3 µM (active); in assay [2] it was 15.3 µM (active); in [3], 10 µM (active); in assay [5] it was 11.3 µM (active); with CYP3A5 (gene 1577), 9.58 µM (active); in [6] it was 13 µM (active). The AC50 is 25 µM (active) in assay [7], 19.1 µM (active) in assay [8] and 22 µM (active) in [9]. Also, the outcome in assay [4] was inactive.
As to `Cc1cc(Cl)ccc1OCC(=O)O`, the outcome (in assay [1]; in assay [2]; in assay [3]; in assay [4]; in the assay with CYP3A5 (gene 1577); in assay [6]) was inactive. For the same molecule, the molecule was called inactive in assay [7] and in assay [9]. The AC50 in assay [5] was 18.8 µM (active); in assay [8], 24.9 µM (active).
For `N#CC(CCc1ccc(Cl)cc1)(Cn1cncn1)c1ccccc1` (stereo not drawn), the AC50 in assay [1] is 34.8 µM (active); in assay [3], 79.3 µM (active); in assay [4] it was 50 µM (active); in [5], 11.7 µM (active); in assay [6], 79.4 µM (active); in assay [7], 40.4 µM (active). In addition, the AC50 in assay [8] is 75.3 µM (active); in [9], 68 µM (active). The molecule was called inactive (in [2]; in the assay with CYP3A5 (gene 1577)).
As to `CO/C=C(/C(=O)OC)c1ccccc1Oc1cc(Oc2ccccc2C#N)ncn1`, the AC50 in assay [1] is 77.9 µM (active) and 94.2 µM (active) and 77.2 µM (active); in assay [3], 13 µM (active) and 13.3 µM (active); with CYP3A5 (gene 1577), 62.6 µM (active) and 35.6 µM (active); in [6], 82.4 µM (active) and 75.6 µM (active) and 73.2 µM (active); in assay [7], 76.3 µM (active) and 66.9 µM (active) and 65.6 µM (active); in assay [8], 93.4 µM (active) and 94.1 µM (active) and 87.4 µM (active). Also, in assay [9], the AC50 is 81.5 µM (active) and 81 µM (active) and 78.7 µM (active). In addition, the molecule was called inactive (in [2]; in assay [3]; in assay [4]; in assay [5]; in the assay with CYP3A5 (gene 1577)).
